Hits are enriched below; roughly 3.5% of the tested compounds scored in any of these assays.
GPR151 activ – activators of human GPR151, primary screen, cell-based, PathHunter beta-arrestin, luminescence. 650,000 compounds, 1% hits. AID 1508602, 2020. activation, % at 11.2 µM. PathHunter beta-arrestin GPR151 cells; in the data active means activation above about 4.9%;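 further: 0% = median of compound wells and 100% = cells with positive control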
MITF inh – MITF inhibitors, primary screen, biochemical, AlphaScreen, human; Microphthalmia-associated transcription factor (Homo sapiens), O75030; AlphaScreen MITF homodimerization, bead proximity signal; inhibition, % at 2.6 µM; 650,000 compounds, 0.91% hits; AID 1259374, 2018; in the data active means inhibition above about 50%;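 further: 0% = vehicle wells with protein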
Target sequence (O75030 whole entry, looked up): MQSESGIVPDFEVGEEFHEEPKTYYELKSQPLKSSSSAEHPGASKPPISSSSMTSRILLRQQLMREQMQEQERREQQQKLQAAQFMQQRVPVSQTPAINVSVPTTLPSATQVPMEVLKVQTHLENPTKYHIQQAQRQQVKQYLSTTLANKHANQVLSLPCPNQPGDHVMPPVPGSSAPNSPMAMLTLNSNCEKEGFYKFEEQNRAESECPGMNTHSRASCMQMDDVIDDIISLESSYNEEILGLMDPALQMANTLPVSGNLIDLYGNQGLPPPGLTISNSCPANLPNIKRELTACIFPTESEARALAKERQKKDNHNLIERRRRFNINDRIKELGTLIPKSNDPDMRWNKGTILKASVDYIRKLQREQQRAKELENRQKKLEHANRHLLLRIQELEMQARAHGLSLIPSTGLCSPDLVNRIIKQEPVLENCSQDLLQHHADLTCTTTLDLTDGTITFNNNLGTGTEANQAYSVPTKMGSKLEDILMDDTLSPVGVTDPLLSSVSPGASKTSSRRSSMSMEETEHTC
TEAD-YAP block – TEAD-YAP interaction inhibition, primary screen, TEAD-YAP interaction inhibitor project, luminescence, HEK-TIYL cells; TEAD-Gal4/YAP UAS-luciferase luminescence; inhibition, % at 9.12 µM; 640,000 compounds, 1.4% hits; AID 1259422, 2018; in the data active means inhibition above about 32%;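 further: 0% = median of test compound wells and 100% = reference inhibitor wells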
FBW7 act – FBW7 E3 ligase activators, primary screen, biochemical, AlphaScreen, human; 650,000 compounds, 0.13% hits; AlphaScreen FBW7–phospho-cyclin E peptide binding, activator screen; F-box/WD repeat-containing protein 7 (Homo sapiens), Q969H0; normalized activity (activation), % at 26.1 µM; in the data active means normalized activity above about 1.9%;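 further: purified mutant Fbw7 with reduced substrate affinity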
GPR151 conf act – GPR151 activators, triplicate retest, confirmation, cell-based, PathHunter beta-arrestin, luminescence; shares compounds with GPR151 activ; GPR151 PathHunter beta-arrestin cells, 90 min; % of EA-reagent control over plate median; activation, % at 11.2 µM; 6,700 tested, under 10 active; AID 1508609, 2020;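 active means mean percent activation across replicates above the confirmation screen cutoff of 4.91%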
GPR119 ag – GPR119 activators in beta-arrestin cells, counter-screen for GPR151 activator project, cell-based, PathHunter beta-arrestin, luminescence, triplicate | shares compounds with GPR151 activ | 90 min; 0 = compound-well median, 100 = enzyme-acceptor control | activation, % at 11.2 µM | 6,700 compounds, 0.3% hits | AID 1508611, 2020;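 active means mean percent activation in the counterscreen above 29.09%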;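 further: counterscreen on off-target GPR119 to flag nonselective hits from the GPR151 activator screen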
An asterisk follows results filed as active; · = not tested or not shown.

SMILES | GPR151 activ | MITF inh | TEAD-YAP block | FBW7 act | GPR151 conf act | GPR119 ag
COc1ccc(CC(=O)Nc2ccccc2I)cc1 | -2 | -5 | -8 | 0 | · | ·
CC(C)n1cnc2c(NCCO)nc(-c3ccc(C(N)=O)cc3)nc21 | 0 | 16 | 5 | 0 | · | ·
O=C(NC1CCN(Cc2ccccc2)CC1)c1csc(NCc2cccnc2)n1 | 5.0* | 4 | 10 | 0 | 1 | -6
COC(=O)C(=Cc1cc(OC)c(O)c([N+](=O)[O-])c1)C(=O)OC | 5.7* | 21 | 4 | 0 | 0 | 8
COc1ccc(CNC(=O)c2c(C)nc3c(C)cccn23)cc1OC | 5.1* | 16 | 25 | 0 | 0 | 5
O=C(CN1C(=O)c2ccccc2C1=O)N1CCN(Cc2ccccc2)CC1 | 0 | -2 | -10 | 0 | · | ·
COc1cccc(Nc2nnc(-c3cc4ccc(O)cc4oc3=O)s2)c1 | 5.8* | 3 | -3 | 0 | -1 | -15
c1nnn(CC2CCOCO2)n1 (stereo not given) | 15* | 12 | 7 | 0 | 0 | -5
CCOC(=O)N1CCN(C(=O)C2CCCN(c3nn4c(=O)cc(C)nc4s3)C2)CC1 (stereo not given) | 5.6* | -11 | -1 | 0 | 0 | -11
CCOC(=O)CSc1nnc(NC(=O)c2c(-c3ccccc3Cl)noc2C)s1 | -1 | 12 | 2 | 0 | · | ·
CNC(=O)OCc1ccc(-c2ccc(Cl)cc2)o1 | 5.9* | 0 | -11 | 0 | 0 | 7
c1ccc(-n2cnc3c(Nc4ccc(N5CCOCC5)cc4)nc(Nc4ncccn4)nc32)cc1 | 0 | 2 | 16 | 0 | · | ·
O=C1CCC(CCC(=O)N2CCCC(C(=O)c3ccccc3)C2)(Cc2cccs2)N1 (stereo not given) | 1 | 10 | 5 | 0 | · | ·
CCCCN1C(=O)/C(=C2/C(=O)N(C)c3ccccc32)SC1=S | -1 | 0 | 0 | 0 | · | ·
CCNC(=O)C(=O)NCC1CCCN1S(=O)(=O)c1ccc(C)cc1 (stereo not given) | 6.2* | -1 | -2 | 0 | -1 | -3
COc1cc(C2/C(=C(/O)c3ccccc3)C(=O)C(=O)N2c2cccc(Cl)c2)ccc1O (stereo not given) | 1 | 2 | -8 | 0 | · | ·
COC(=O)c1cn(NC(=O)COc2ccc(Cl)cc2Cl)c(=O)c2ccccc12 | -1 | -9 | 2 | 0 | · | ·
COc1ccc(C2C(C(=O)Nc3ccc(C)cc3Br)c3cc(OC)c(OC)cc3C(=O)N2C)cc1OC (stereo not given) | 0 | -8 | -2 | 0 | · | ·
Cc1ccc2c(c1)cc(CN(Cc1cccs1)C(=O)C1CC1)c1nnnn12 | 5.4* | 17 | -3 | 1 | 0 | 4
COC(=O)c1ccccc1OCCOc1ccccc1C(=O)OC | 5.6* | 9 | -11 | 1 | 0 | 11
CCOc1ccc(CCNS(=O)(=O)c2ccc3c(c2)OCCN3C(C)=O)cc1OCC | 5.2* | 10 | 4 | 1 | 0 | -7
CC(Nc1nc(CN(C)C2CCOCC2)nc2ccccc12)c1ccc(F)cc1 (stereo not given) | 7.7* | 2 | 3 | 0 | 1 | 8
COc1ccccc1-n1c(SCC(=O)Nc2cc(C)on2)nc2[nH]ncc2c1=O | 0 | -10 | -14 | 0 | · | ·
CC(=O)Nc1ccc(NC(=O)C/C(C)=N/NC(=O)C(=O)NCCO)cc1 | 5.8* | -1 | -1 | 0 | 1 | 6
CC1CCN(C(=O)CSc2nc3[nH]ncc3c(=O)[nH]2)CC1 | 7.7* | 0 | -5 | 0 | 1 | 10
SMILES | GPR151 activ | MITF inh | TEAD-YAP block | FBW7 act | GPR151 conf act | GPR119 ag
C/C(CC(=O)Nc1cccc2c1CCCC2)=N\NC(=O)c1cccc(C)c1O | 1 | 11 | 5 | 1 | · | ·
O=C1c2ccccc2C(=O)N1c1cc(Cl)cc(Cl)c1 | 0 | 6 | -13 | 1 | · | ·
O=[N+]([O-])c1ccccc1CNc1ccc(F)c(Cl)c1 | 5.9* | 7 | -10 | 0 | 0 | 0
Cn1c(=O)c2c(ncn2CC(=O)N/N=C/c2ccc(C(F)(F)F)cc2)n(C)c1=O | 5.6* | 12 | 2 | 0 | 0 | 4
O=C(NCc1ccccn1)c1ccc2c(=O)n(Cc3ccccc3Cl)c(=S)[nH]c2c1 | -2 | -1 | -6 | 0 | · | ·
Cc1c(C#N)c(O)n(C)c(=O)c1N=Nc1ccccc1C(=O)O | -5 | 5 | 0 | 0 | · | ·
O=C(Nc1ccc(S(=O)(=O)NC2CCCCC2)cc1)Nc1cccc(Cl)c1 | 5.1* | 13 | 8 | 0 | 0 | 11
Cc1cc([N+](=O)[O-])ccc1NC(=S)NC(=O)COc1ccccc1 | 7.3* | 3 | 7 | 0 | 1 | 12
CC(=O)c1ccc(NC(=O)Cn2cnc3ccccc3c2=O)cc1 | 0 | 7 | 4 | 0 | · | ·
O=C(NCc1ccccc1)c1nnc(Cc2cccc(Cl)c2)o1 | 0 | -2 | -5 | 0 | · | ·
COC(=O)c1ccc(NC(=O)CSc2nnc(NC(C)=O)s2)cc1 | 6.4* | -14 | 5 | 0 | 0 | 0
CC(C)n1nnnc1C(c1ccccc1F)N1CCN(c2ccccc2)CC1 (stereo not given) | 6.0* | -1 | 2 | 0 | 0 | 10
CCn1nc(C)c(CNCc2cn[nH]c2-c2ccc(OC)c(F)c2)c1C | 5.4* | 10 | 7 | 0 | 0 | -5
NS(=O)(=O)c1ccc(NC(=S)NC(=O)C(c2ccccc2)c2ccccc2)cc1 | 5.4* | 2 | -5 | 0 | 0 | -6
Cc1ccc2nc(-c3ccc(NC(=O)c4cc(I)ccc4Br)cc3)oc2c1 | -1 | 7 | -29 | 0 | · | ·
CCC1(CCC(=O)NCC2(c3ccccc3)CCOCC2)CCC(=O)N1 (stereo not given) | 9.5* | -4 | -8 | 0 | 0 | -1
CCC(=O)C1=C(c2ccc(C(C)(C)C)cc2)N(C(=O)CC)n2cnnc2S1 | 6.4* | 7 | 67* | 0 | 1 | -3
Cc1cc(C)c(NS(=O)(=O)c2ccc3c4c2CC(=O)N4CC(C)S3)c(C)c1 (stereo not given) | 0 | -4 | 4 | 0 | · | ·
Nc1cc(Cl)ccc1C(=O)OCc1nc2ccccc2s1 | 2 | 13 | -63 | 0 | · | ·
OCCNc1nc(Nc2ccccc2)nc2c1ncn2-c1ccsc1 | 5.1* | 13 | 59* | 0 | 0 | -8
COc1cccc(N2CCN(CC3CC4C=CC3C4)CC2)c1 (stereo not given) | 1 | 11 | 4 | 0 | · | ·
CC(=O)Nc1ccc(Nc2ccnc(N3CCc4ccccc4C3)n2)cc1 | 5.1* | 7 | 28 | 0 | 2 | 28

High-throughput results: PubChem BioAssay, The Scripps Research Institute Molecular Screening Center
